Reference: PubChem BioAssay AID624172 (National Center for Advancing Translational Sciences (NCATS), 2012)
In all, about 380,000 compounds went through this assay and about 25 (0.007%) were called active. The call rests on the fitted dose curve; in most records, active means well fitted activation curve with a large enough effect; inconclusive means small, poorly fitted or top-dose-only effect; inactive means no such curve, though single readings can be large or run the other way. These entries were drawn from the full list.

biological target: Glucagon-like peptide 1 receptor (Homo sapiens) (UniProt P43220); test: qHTS of GLP-1 Receptor Agonists; settings: HEK293 GLP-1R CRE-luciferase, luminescence, 4-6 h, cells express a hypersensitive GLP-1R form; series mostly up to 45.6 µM; activation: at the top concentration; further: % of control where 0% means no effect
Excerpt: The overall goal of this project was to develop a novel assay for discovering small molecule ligands for class B1 G protein-coupled receptors (GPCRs). Very few agonists (or inverse agonists) with generally weak activity for this entire group of physiologically important receptors are known to date. To establish proof-of-principle that this critical bottleneck can be overcome with a suitable screening approach, our studies focused on the class B1 receptor for glucagon-like peptide-1 (GLP-1R), a potential therapeutic target for diabetes and neurodegenerative disease.
The assay was developed in a "mix and measure" format using a cell-based functional readout. Toward this goal, stably transfected HEK293 cell clones were established that co-express (i) a cAMP-responsive luciferase reporter gene, and (ii) GLP-1Rs that upon ligand interaction either stimulate (agonists) or inhibit (inverse agonists) luciferase activity. In different cell lines to be used for screening, expressed GLP-1Rs are specifically optimized for high sensitivity detection of either weak agonists (hypersensitive receptor) or inverse agonists (constitutively active receptor mutant). In addition, control cell lines were developed that express either the cAMP-responsive reporter gene without recombinant GLP-1Rs (enabling initial exclusion of GLP-1R independent effects of candidate probes), or the reporter gene together with wild type GLP-1Rs (for confirmation of probe activity at this receptor), or the reporter gene in combination with the constitutively active orphan receptor GPR119 (enabling initial exclusion of GLP-1R independent inhibitory effects of candidate inverse agonists).
To that end, this assay was optimized for 1536-well format and screened against the MLSMR.
NIH Molecular Libraries Probe Production Network [MLPCN]
NIH Chemical Genomics Center [NCGC]
PI Name: Martin Beinborn, Tufts Medical Center
In a white solid 1536-well plate, 6 uL of cells are dispensed in DMEM without phenol red, 10% Nu serum, and 1% pen-strep medium. The plates are then incubated for 12 hours at 37 deg C at 5% CO2 before 23 nL of compounds are added. After a 4-6 hr incubation at37 deg C and 5% CO2, 3 uL of detection reagent are added and after a 12 min incubation at RT, a luminescent read is obtained on the ViewLux.

Glucagon-like peptide 1 receptor (Homo sapiens), sequence (P43220 whole entry, looked up): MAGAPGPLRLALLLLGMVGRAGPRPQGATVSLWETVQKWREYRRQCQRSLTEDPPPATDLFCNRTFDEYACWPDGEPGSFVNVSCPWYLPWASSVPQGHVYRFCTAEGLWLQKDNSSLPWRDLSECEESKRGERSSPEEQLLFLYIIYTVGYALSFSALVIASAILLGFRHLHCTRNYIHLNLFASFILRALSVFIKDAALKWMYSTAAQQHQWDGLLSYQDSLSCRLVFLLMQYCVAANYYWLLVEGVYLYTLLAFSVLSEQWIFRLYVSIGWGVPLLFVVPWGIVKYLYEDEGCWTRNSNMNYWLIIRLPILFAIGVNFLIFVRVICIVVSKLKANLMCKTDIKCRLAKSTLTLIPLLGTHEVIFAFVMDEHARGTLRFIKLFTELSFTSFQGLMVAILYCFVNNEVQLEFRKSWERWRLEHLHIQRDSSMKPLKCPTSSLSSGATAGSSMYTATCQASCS

| Compound | activation |
| --- | --- |
| O=C1c2c(O)cccc2[C@@H]([C@@H]2O[C@H](CO)[C@@H](O)[C@H](O)[C@H]2O)c2cc(CO)cc(O)c21 | 0.834% (inactive) |
| CCOCCCNC(=O)c1cn(CC)c2ccc(S(=O)(=O)N3CCc4ccccc4C3)cc2c1=O | 1.02% (inactive) |
| CC(=O)N1CCc2cc(Br)cc(S(=O)(=O)CCC(=O)NCCc3ccc(Cl)cc3)c21 | 0.617% (inactive) |
| COc1ccc(Nc2ncc(C(=O)Nc3cc(C)ccc3OC)c3ccccc23)cc1 | 0.74% (inactive) |
| COc1cc2nc(SCC(=O)Nc3ccccc3F)n3nc(-c4ccccc4)nc3c2cc1OC | -0.682% (inactive) |
| CCN(CC)c1ccc(C2C(C(N)=O)=C(C)Nc3nc(SCc4ccccc4)nn32)cc1 (configuration not stated) | 2.01% (inactive) |
| CCCCCn1c(=O)[nH]c2cc(C(=O)Nc3ccc(F)cc3)ccc2c1=O | 0.528% (inactive) |
| CC[C@]1(C)CC(=O)NC1=O | -4.13% (inactive) |
| COc1cc(OC)c(NC(=O)c2c3c(nn2C)-c2ccccc2SC3)cc1Cl | 0.142% (inactive) |
| COc1ccc(-c2cc(C(F)(F)F)nc(SCC(=O)N(C)Cc3ccccc3)n2)cc1OC | 4% (inactive) |
| CC1(C)O[C@@H]2C[C@@H]3[C@H]4C[C@@H](F)C5=CC(=O)C=C[C@]5(C)[C@@]4(F)[C@@H](O)C[C@]3(C)[C@]2(C(=O)CO)O1 | -0.578% (inactive) |
| Cc1ccc(C)c(N2C(=O)N(Cc3c(F)cccc3Cl)c3ccccc3S2(=O)=O)c1 | 0.891% (inactive) |
| COc1cccc(CNC(=O)C(NS(=O)(=O)c2ccc3nc(C)sc3c2)C(C)C)c1 (configuration not stated) | -4.28% (inactive) |
| Cc1cc2c(cc1S(=O)(=O)CCC(=O)Nc1ccc(OC(F)(F)F)cc1)OCC(=O)N2 | 18.1% (inactive) |
| NC(=O)C(=O)N/N=C/c1ccc([N+](=O)[O-])o1 | -3.04% (inactive) |
| Cc1ccc(-c2ncc(Cl)cc2-c2ccc(S(C)(=O)=O)cc2)cn1 | 0.0129% (inactive) |
| Cc1nnc(C(=O)NC(C)(C)c2nc(C(=O)NCc3ccc(F)cc3)c(O)c(=O)n2C)o1 | 12.6% (inactive) |
| CC[C@]1([C@H]2O[C@@H]([C@@H]3O[C@](O)(CO)[C@@H](C)C[C@H]3C)C[C@H]2C)CC[C@@H]([C@]2(C)CC[C@@]3(C[C@@H](O)[C@@H](C)[C@@H]([C@H](C)[C@H](OC)[C@H](C)C(=O)O)O3)O2)O1 | -2.14% (inactive) |
| COc1ccc(NC(=O)C2CCCN(S(=O)(=O)c3c(C)[nH]c(=O)[nH]c3=O)C2)c(OC)c1 (configuration not stated) | -0.467% (inactive) |
| Cc1cccc(C)c1NC(=O)NC1=CCCN1C | 4.03% (inactive) |
| CCCN(C(=O)Cn1cc(S(=O)(=O)N2CCN(c3ccccc3F)CC2)c2ccccc2c1=O)c1cccc(C)c1 | -0.739% (inactive) |

| Compound | activation |
| --- | --- |
| C[C@@H]1C[C@H]2[C@@H]3C[C@H](F)C4=CC(=O)C=C[C@@]4(C)[C@]3(F)[C@H](O)C[C@]2(C)[C@@]1(O)C(=O)CO | -0.723% [at 19.8 µM] (inactive) |
| CCCC(=O)O[C@]1(C(=O)COC(=O)CC)CC[C@@H]2[C@@H]3CCC4=CC(=O)CC[C@]4(C)[C@H]3[C@@H](O)C[C@@]21C | -1.61% (inactive) |
| CC(=O)CC(c1ccccc1)C1C(=O)Oc2ccccc2C1=O (configuration not stated) | -4.85% (inactive) |
| COc1cc2c(cc1OC)[C@@H](Cc1cc(OC)c(OC)c(OC)c1)[N+](C)(CCCOC(=O)CC/C=C/CCC(=O)OCCC[N+]1(C)CCc3cc(OC)c(OC)cc3[C@H]1Cc1cc(OC)c(OC)c(OC)c1)CC2 (some centres not stated) | -0.798% (inactive) |
| Cc1cc(OCC(=O)NCC2(N(C)C)CCCCC2)cc(C)c1Cl | -2.17% (inactive) |
| CC(=O)c1ccc(NC(=O)C2CCN(S(=O)(=O)c3c(C)noc3/C=C/c3ccc(C)cc3)CC2)cc1 | -2.34% (inactive) |
| COc1ccc(NC(=O)c2cnc(Nc3ccc(C)c(Cl)c3)c3ccccc23)cc1OC | -1.26% (inactive) |
| O=C(NCc1ccccc1)C1CCN(S(=O)(=O)c2ccc3[nH]c(=O)ccc3c2)CC1 | 1.16% (inactive) |
| CC1=Nc2cc(C(=O)N3CCC(C)CC3)ccc2Sc2ccc(Cl)cc21 | 0.558% (inactive) |
| Cc1cn([C@H]2CC(F)[C@@H](CO)O2)c(=O)[nH]c1=O (some centres not stated) | 7% (inactive) |
| Cc1cccc(-n2c(=O)c3c(c4cc(C)ccc4n3C)n(CC(=O)Nc3ccccc3Cl)c2=O)c1 | 0.522% (inactive) |
| O=C(O)CCCCC(=O)O | -6.16% (inactive) |
| Cc1ccc(CCNC(=O)Cn2c(-c3cccs3)cc3cc(F)ccc32)cc1 | -0.201% (inactive) |
| CC(C)(O)c1ccccc1CC[C@H](SCC1(CC(=O)O)CC1)c1cccc(/C=C/c2ccc3ccc(Cl)cc3n2)c1 | 5.38% (inactive) |
| CO/N=C(\C(=O)N[C@@H]1C(=O)N2C(C(=O)O)=C(Cn3nnc(C)n3)CS[C@H]12)c1csc(N)n1 | -4.78% (inactive) |
| COc1ccc(CCNC(=O)CCCCn2c(=O)c3ccccc3n(Cc3ccccc3C)c2=O)cc1OC | 12.4% (inactive) |
| CCOc1ccc(CNCCSc2nnnn2C)cc1 | -0.857% (inactive) |
| CC(O)COc1ccccc1 (configuration not stated) | -2.13% (inactive) |
| Cc1ccc(C(=O)Nc2ccc(OCc3cc(=O)n4c5c(sc4n3)CCCC5)cc2)cc1 | -0.745% (inactive) |
| COc1cc([C@@H]2c3cc4c(cc3[C@@H](O[C@@H]3O[C@@H]5CO[C@@H](C)O[C@H]5[C@H](O)[C@H]3O)[C@H]3COC(=O)[C@H]23)OCO4)cc(OC)c1OP(=O)(O)O | -0.904% (inactive) |
| Cn1c(=O)c2c(nc(NCCc3ccccc3)n2Cc2ccccc2Br)n(C)c1=O | 1.23% (inactive) |
